Data as given in PubChem BioAssay.
Activity calls are given as the source filed them.

Key:
[1] = tested on: Plasmodium falciparum Sir2 (PF13_0152, Sir2A); experiment: pfSir2 binders on small-molecule microarrays, primary screen, biochemical, small-molecule microarray, 635 nm fluorescence (AID 1098); details: small-molecule microarray binding, fluorescence 635 nm; higher = more signal;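 also: score merges spot fluorescence intensity with its signal-to-noise ratio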
[2] = small-molecule microarray binders of probe aDKK1, primary screen, biochemical, biotinylated probe, 635/667 nm fluorescence (AID 1099); details: higher = more signal;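 also: score merges 667nm spot fluorescence with signal to noise across triplicate slides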
[3] = small-molecule microarray binders of probe aCHRDL2, primary screen, biochemical, biotinylated probe, 635/667 nm fluorescence (AID 1100); details: higher = more signal
[4] = splicing luciferase reporter signal modulators, primary screen, spliceosome inhibition project, cell-based, HEK293, splice +/- reporter (AID 1101); details: luminescence, 24 h, higher = more signal, called active from +8 up or from −8 down;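 also: HEK293 cells carrying a splicing-competent luciferase reporter gene; test concentration not given here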
[5] = target: Fibroblast growth factor 10 (Homo sapiens) (UniProt O15520); experiment: FGF10 binders on small-molecule microarrays, primary screen, biochemical, small-molecule microarray, 635 nm fluorescence (AID 1102); details: FGF10 binding, fluorescence 635 nm, higher = more signal
[6] = tested on: glycogen synthase kinase-3 (GSK3A per assay name; protocol says GSK3B); experiment: GSK3 binders on small-molecule microarrays, primary screen, biochemical, small-molecule microarray, 635 nm fluorescence, GSK3A (AID 1103); details: small-molecule microarray binding, fluorescence 635 nm; higher = more signal; also: the record names both GSK3A and GSK3B
[7] = target: Epidermal growth factor receptor (Homo sapiens) (UniProt P00533); experiment: EGFR binders on small-molecule microarrays, primary screen, biochemical, small-molecule microarray, 635 nm fluorescence (AID 1104); details: EGFR binding, higher = more signal;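 also: score merges 667 nm emission intensity with spot signal to noise over triplicate slides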
[8] = target: Follistatin-related protein 3 (Homo sapiens) (UniProt O95633); experiment: FSTL3 binders on small-molecule microarrays, primary screen, biochemical, small-molecule microarray, 635 nm fluorescence (AID 1105); details: FSTL3 binding, higher = more signal;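 also: score merges emission near 667 nm and signal to noise per printed spot across three slides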
[9] = target: Dickkopf-related protein 1 (Homo sapiens) (UniProt O94907); experiment: DKK1 binders on small-molecule microarrays, primary screen, biochemical, small-molecule microarray, 635 nm fluorescence scan (AID 1106); details: DKK1 binding, higher = more signal;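 also: score merges emission near 667 nm with signal to noise over three replicate slides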
[10] = tested on: Inhibin beta A chain (activin A); experiment: INHBA (activin A) binders on microarrays, primary screen, biochemical, small-molecule microarray, 635 nm fluorescence scan (AID 1107); details: small-molecule microarray binding, higher = more signal;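 also: mouse activin A protein probed at 4.33 µg/mL on printed slides; score merges bound-protein fluorescence near 667 nm with spot signal-to-noise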
[11] = tested on: Human papillomavirus type 1a protein E7 (residues 44-93); experiment: HPV1a E7 fragment binders on microarrays, primary screen, biochemical, small-molecule microarray, residues 44-93, 635 nm fluorescence (AID 1108); details: small-molecule microarray binding, fluorescence 635 nm; higher = more signal;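 also: E7 fragment applied at 1 µg/mL in TBST for 1 h at 4 C; score combines spot fluorescence with its signal to noise ratio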
[12] = modulators of HCV replicon luciferase signal, primary screen, HCV replication inhibitor project, Huh7 cells, luciferase reporter (AID 1109); details: 48 h, higher = more signal;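 also: huh7 hepatoma cells harbouring a luciferase neomycin HCV replicon reporter; luciferase luminescence as measure of HCV replicon replication; test concentration not given here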
[13] = target: Left-right determination factor 2 (Homo sapiens) (UniProt O00292); experiment: LEFTY2 binders on small-molecule microarrays, primary screen, biochemical, small-molecule microarray, 635 nm fluorescence scan (AID 1110); details: LEFTY2 binding, higher = more signal
[14] = target: Calmodulin-1 (Homo sapiens) (UniProt P0DP23); experiment: CALM1 binders on microarrays, EGTA buffer, profiling panel, biochemical, small-molecule microarray, Cy5-labelled CALM1 (AID 1111); details: Cy5-CALM1 binding fluorescence, higher = more signal;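 also: labelled calmodulin applied in Tris saline Tween buffer holding calcium plus EGTA and DTT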
[15] = target: Calmodulin-1 (Homo sapiens) (UniProt P0DP23); experiment: calcium-bound CALM1 binders on microarrays, profiling panel, artefact control for SMM control-protein annotation, biochemical, small-molecule microarray, Cy5-labelled CALM1, plus calcium (AID 1112); details: Cy5-CALM1 binding fluorescence, higher = more signal;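 also: score merges spot fluorescence with signal to noise from triplicate slides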
[16] = small-molecule microarray binders of probe aWnt5a, primary screen, biochemical, biotinylated probe, 635/667 nm fluorescence (AID 1113); details: higher = more signal;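 also: score merges 667 nm fluorescence intensity with signal-to-noise per printed feature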
[17] = small-molecule microarray binders of probe aShh, primary screen, biochemical, biotinylated probe, 635/667 nm fluorescence (AID 1114); details: higher = more signal;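 also: probe is biotin-labelled aShh protein from a stem cell growth factor screen; measures binding of labelled protein to compounds printed on the slide; score merges feature fluorescence at 667 nm with signal-to-noise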
[18] = small-molecule microarray binders of probe aNog, primary screen, biochemical, biotinylated probe, 635/667 nm fluorescence (AID 1115); details: higher = more signal;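 also: probe is biotinylated aNog protein used at 0.15 µg/mL for 1 h at 4 C; z-score combines 667 nm fluorescence of each spot with its signal to noise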
[19] = target: Torsin-1A-interacting protein 1 (Homo sapiens) (UniProt Q5JTV8); experiment: LAP1 binders from COS7 cell lysate, primary screen, small-molecule microarray, 635/667 nm fluorescence (AID 1116); details: COS7-hLAP1 lysate binding, 635 nm fluorescence, higher = more signal
[20] = target: Alpha-bungarotoxin (Bungarus multicinctus) (UniProt P60615); experiment: alpha-bungarotoxin binders on microarray, profiling panel, artefact control for SMM control protein annotation, biochemical, small-molecule microarray, Alexa647 label, 635/667 nm fluorescence (AID 1117); details: alpha-BTX-A647 binding fluorescence, higher = more signal
Sequence of Alpha-bungarotoxin (Bungarus multicinctus) (P60615 whole entry, looked up): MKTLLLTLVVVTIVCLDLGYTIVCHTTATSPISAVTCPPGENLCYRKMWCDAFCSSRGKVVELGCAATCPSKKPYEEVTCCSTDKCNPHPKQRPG

Sequence of Follistatin-related protein 3 (Homo sapiens) (O95633 whole entry, looked up): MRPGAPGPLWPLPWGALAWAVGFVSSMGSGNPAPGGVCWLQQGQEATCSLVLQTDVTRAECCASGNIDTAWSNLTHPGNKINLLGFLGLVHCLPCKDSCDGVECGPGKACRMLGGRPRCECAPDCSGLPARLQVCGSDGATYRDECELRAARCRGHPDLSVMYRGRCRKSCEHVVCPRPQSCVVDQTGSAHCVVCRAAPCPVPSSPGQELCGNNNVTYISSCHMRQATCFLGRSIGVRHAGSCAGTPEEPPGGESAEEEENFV
Sequence of Torsin-1A-interacting protein 1 (Homo sapiens) (Q5JTV8 whole entry, looked up): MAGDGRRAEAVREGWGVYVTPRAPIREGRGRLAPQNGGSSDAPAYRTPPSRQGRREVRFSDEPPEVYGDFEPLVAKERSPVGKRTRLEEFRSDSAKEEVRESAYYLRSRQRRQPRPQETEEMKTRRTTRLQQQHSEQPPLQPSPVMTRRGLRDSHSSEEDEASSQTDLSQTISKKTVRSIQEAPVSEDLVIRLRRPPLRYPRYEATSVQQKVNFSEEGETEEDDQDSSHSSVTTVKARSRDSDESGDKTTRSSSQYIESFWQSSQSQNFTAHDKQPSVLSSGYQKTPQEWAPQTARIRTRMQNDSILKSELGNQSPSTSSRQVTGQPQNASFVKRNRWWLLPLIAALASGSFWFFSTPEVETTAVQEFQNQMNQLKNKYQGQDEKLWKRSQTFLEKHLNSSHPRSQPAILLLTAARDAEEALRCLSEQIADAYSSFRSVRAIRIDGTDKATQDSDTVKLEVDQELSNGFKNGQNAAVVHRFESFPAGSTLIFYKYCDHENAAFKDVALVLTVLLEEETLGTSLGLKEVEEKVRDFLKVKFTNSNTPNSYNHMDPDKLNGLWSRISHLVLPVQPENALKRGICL
Sequence of Left-right determination factor 2 (Homo sapiens) (O00292 whole entry, looked up): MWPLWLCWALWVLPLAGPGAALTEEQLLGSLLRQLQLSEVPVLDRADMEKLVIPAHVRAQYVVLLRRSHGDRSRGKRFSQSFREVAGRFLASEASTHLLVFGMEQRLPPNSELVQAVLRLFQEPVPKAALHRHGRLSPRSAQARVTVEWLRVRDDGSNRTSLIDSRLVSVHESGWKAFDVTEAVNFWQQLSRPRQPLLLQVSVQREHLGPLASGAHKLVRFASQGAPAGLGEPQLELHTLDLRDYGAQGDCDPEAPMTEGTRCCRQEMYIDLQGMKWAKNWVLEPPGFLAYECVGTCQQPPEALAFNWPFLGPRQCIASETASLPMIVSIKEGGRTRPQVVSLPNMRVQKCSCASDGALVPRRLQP
Sequence of Fibroblast growth factor 10 (Homo sapiens) (O15520 whole entry, looked up): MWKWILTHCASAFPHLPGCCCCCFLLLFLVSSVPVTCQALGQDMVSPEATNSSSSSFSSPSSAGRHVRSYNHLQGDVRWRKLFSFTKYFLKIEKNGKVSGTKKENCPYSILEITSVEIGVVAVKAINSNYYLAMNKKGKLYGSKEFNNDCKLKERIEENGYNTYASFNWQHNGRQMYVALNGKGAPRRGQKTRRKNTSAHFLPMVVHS
Sequence of Epidermal growth factor receptor (Homo sapiens) (P00533 whole entry, looked up): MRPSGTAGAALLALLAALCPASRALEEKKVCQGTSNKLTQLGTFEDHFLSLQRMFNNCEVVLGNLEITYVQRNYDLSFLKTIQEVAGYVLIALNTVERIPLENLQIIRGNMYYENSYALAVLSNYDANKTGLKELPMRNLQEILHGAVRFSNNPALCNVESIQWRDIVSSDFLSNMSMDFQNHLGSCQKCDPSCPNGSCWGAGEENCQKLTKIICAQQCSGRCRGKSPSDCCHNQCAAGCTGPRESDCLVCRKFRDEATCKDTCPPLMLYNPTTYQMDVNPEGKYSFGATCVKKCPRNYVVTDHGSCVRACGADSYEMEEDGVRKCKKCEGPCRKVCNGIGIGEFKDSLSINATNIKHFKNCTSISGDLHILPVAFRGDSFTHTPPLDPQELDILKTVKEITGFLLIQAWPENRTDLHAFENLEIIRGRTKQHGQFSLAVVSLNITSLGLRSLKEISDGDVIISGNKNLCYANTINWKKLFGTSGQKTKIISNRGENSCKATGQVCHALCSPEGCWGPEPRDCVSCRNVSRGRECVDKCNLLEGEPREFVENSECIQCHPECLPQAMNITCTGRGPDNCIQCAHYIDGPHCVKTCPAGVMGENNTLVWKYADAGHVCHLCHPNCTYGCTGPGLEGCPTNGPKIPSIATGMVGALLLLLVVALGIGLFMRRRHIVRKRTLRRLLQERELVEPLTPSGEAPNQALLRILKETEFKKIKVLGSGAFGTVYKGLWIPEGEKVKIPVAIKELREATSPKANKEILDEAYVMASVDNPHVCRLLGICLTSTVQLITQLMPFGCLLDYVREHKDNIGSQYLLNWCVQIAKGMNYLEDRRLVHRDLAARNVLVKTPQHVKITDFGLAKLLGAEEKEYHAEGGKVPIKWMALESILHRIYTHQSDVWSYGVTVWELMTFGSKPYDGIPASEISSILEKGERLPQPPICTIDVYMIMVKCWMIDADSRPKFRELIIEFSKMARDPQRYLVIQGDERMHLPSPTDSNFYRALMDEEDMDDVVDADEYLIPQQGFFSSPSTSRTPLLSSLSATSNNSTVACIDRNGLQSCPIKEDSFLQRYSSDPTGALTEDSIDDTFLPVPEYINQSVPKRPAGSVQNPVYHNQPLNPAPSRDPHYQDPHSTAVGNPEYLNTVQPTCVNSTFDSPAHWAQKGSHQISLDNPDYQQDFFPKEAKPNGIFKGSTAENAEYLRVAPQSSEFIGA
Sequence of Dickkopf-related protein 1 (Homo sapiens) (O94907 whole entry, looked up): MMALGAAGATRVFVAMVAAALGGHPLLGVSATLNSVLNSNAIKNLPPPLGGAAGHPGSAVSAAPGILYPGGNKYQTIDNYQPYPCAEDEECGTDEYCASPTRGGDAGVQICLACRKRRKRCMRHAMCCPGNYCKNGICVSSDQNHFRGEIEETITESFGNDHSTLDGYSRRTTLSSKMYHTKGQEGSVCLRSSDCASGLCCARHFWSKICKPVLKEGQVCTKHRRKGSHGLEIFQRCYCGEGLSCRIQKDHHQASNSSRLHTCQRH

Compound	composite z-score [1]	composite z-score [2]	composite z-score [3]	z-score [4]	composite z-score [5]	composite z-score [6]	composite z-score [7]	composite z-score [8]	composite z-score [9]	composite z-score [10]	composite z-score [11]	z-score [12]	composite z-score [13]	composite z-score [14]	composite z-score [15]	composite z-score [16]	composite z-score [17]	composite z-score [18]	composite z-score [19]	composite z-score [20]
O=C(NCc1ccccc1)[C@@]1(CCS(=O)(=O)c2ccccc2)COC(c2ccc(OCCCO)cc2)=N1	1.41	0.933	1.47	-0.969 (inactive)	0.748	1.08	-0.166	0.23	-0.594	0.807	0.623	-1.71	-0.0893	2.16	1.11	0.111	0.504	1.85	1.95	3.73
C=CC[C@]1(C(=O)OC)N=C(c2ccc(OCCCO)cc2)O[C@H]1c1ccccc1CN=[N+]=[N-]	0.212	1.21	1.44	-1.4 (inactive)	-0.404	-0.52	-0.493	-0.363	-0.795	1.31	-0.044	-1.31	-0.978	-0.643	0.369	0.0251	-0.0289	0.121	0.782	1.14
COc1ccc(CCNC(=O)[C@@]2(c3ccc([N+](=O)[O-])cc3)CC(=O)N(C(C)C)[C@@H]2c2ccc(CO)cc2)cc1	1.25	0.716	1.24	-0.58 (inactive)	-0.787	-0.767	-1.57	-1.67	-1.43	-0.445	0.0008	-0.309	-1.6	-0.63	-0.0462	-0.129	0.0557	0.132	0.228	-0.631
C=C(CCCC)/C(=C/C[C@H](OC(=O)c1ccncc1)c1cccc(OCCO)c1)c1cc(C(=O)OC)ccc1OC	0.169	-0.166	-0.0107	-1.37 (inactive)	1.04	0.174	-0.218	0.611	0.347	0.868	0.799	-2.61	0.385	0.267	-0.784	0.0394	0.14	-0.226	0.516	0.582
C=C(C)[C@@H]1CC=C(C(O)C2C=CC3C(=O)NC(=O)C3N2Nc2ccccn2)CC1 (stereo not given in full)	1.66	0.946	0.287	1.1 (inactive)	1.14	1.32	1.88	1.65	2.16	1.81	0.355	-0.308	1.57	0.206	-0.815	0.116	0.358	0.145	1.06	2.09
C=CCNC(=O)[C@H]1[C@@H]2C(=O)O[C@@H](c3ccccc3)[C@@H](c3ccccc3)N2[C@@H](c2ccccc2OCCO)[C@]12C(=O)N(C(=O)OCCOC)c1ccc(C#CCC(C(=O)OC)C(=O)OC)cc12	1.1	0.572	0.155	-1.69 (inactive)	0.541	1.29	0.328	0.919	0.271	0.641	-0.29	-1.22	0.208	1.57	0.865	-0.012	0.217	0.419	0.926	1.87
COC(=O)c1c(CC[C@@H](CO)NC(=O)N[C@H](Cn2cc(-c3cncn3C)nn2)C(C)C)oc(C(C)=O)c1C(=O)OC	0.844	-0.203	-0.342	-1.93 (inactive)	0.512	0.861	0.363	0.165	0.265	-0.253	0.873	0.0688	0.332	-0.055	-0.333	-0.1	-0.2	0.0668	0.542	-0.115
CO[C@H]1COC(=O)[C@@H](C)NC(=O)CC=C[C@@H](C)[C@H](OC)COC(=O)CC=C[C@@H]1C	-1.61	-0.994	-1.7	-1.59 (inactive)	0.518	0.442	-0.805	1.34	1.2	1.62	-0.0307	-0.355	1.39	-1.88	-2.99	-0.202	-0.153	-0.559	-0.0099	-1.47
O=C1C2C=CC(C(O)C(c3ccccc3)c3ccccc3)N(Nc3ccc([N+](=O)[O-])cc3)C2C(=O)N1c1ccccc1 (stereo not given)	0.375	0.569	0.767	0.597 (inactive)	1.04	1.32	0.66	0.955	0.331	0.814	1.46	-0.871	0.737	0.858	0.808	0.122	-0.0211	0.676	0.935	1.42
C[N+](C)(C)CCCCNC(=O)[C@@H]1C[C@@H]2C(=O)N3CCC[C@H]3C(=O)N2[C@@H]1c1cccc(OCCO)c1	0.577	-0.222	-0.0397	0.0434 (inactive)	0.455	0.249	0.495	1.45	1.44	0.0648	-0.745	0.0741	1.14	-0.794	0.658	-0.162	-0.0626	-0.0645	1.62	1.16
C[C@]1(C(=O)NCCN2CCOCC2)c2ccccc2C(=O)N(Cc2ccccc2)[C@H]1c1ccc(CO)cc1	1.59	-0.082	0.606	-0.675 (inactive)	-0.632	-0.748	-0.491	-0.824	-0.396	0.519	-0.474	-0.326	-1.01	-0.193	0.349	0.763	0.163	-0.195	-0.705	0.0519
